The panel holds about 83,000 compounds, 20% with a hit somewhere; the sample as a whole holds those more often.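 For each line, cells grew in 96-well plates with the test compound present at a single concentration for 48 hours.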 Calls of active or inactive are those of the source. Rule for the calls: active = growth percent below 10; inactive = the rest.
Experiments:
Assay in all cases: NCI-60 one-dose screen, 48 h (100 = growth as untreated, 0 = no growth, -100 = all killed)
Conditions in all cases: 10 µM unless noted
DU-145 prostate = tested on: DU-145 prostate
K-562 leukemia = tested on: K-562 leukemia
MALME-3M melanoma = tested on: MALME-3M melanoma
MDA-MB-231 breast = tested on: MDA-MB-231 breast
RXF 393 renal = tested on: RXF 393 renal
SF-268 CNS = tested on: SF-268 CNS
SF-295 CNS = tested on: SF-295 CNS
SF-539 CNS = tested on: SF-539 CNS
M14 melanoma = tested on: M14 melanoma
HCT-15 colon = tested on: HCT-15 colon
HT29 colon = tested on: HT29 colon
SNB-75 CNS = tested on: SNB-75 CNS
SNB-19 CNS = tested on: SNB-19 CNS
U251 CNS = tested on: U251 CNS
PC-3 prostate = tested on: PC-3 prostate
SK-MEL-5 melanoma = tested on: SK-MEL-5 melanoma
UACC-62 melanoma = tested on: UACC-62 melanoma
LOX IMVI melanoma = tested on: LOX IMVI melanoma
SK-MEL-28 melanoma = tested on: SK-MEL-28 melanoma

Measured: growth

Cc1cc(C)c2c(=O)[nH]c(SCC(=O)Nc3cccc(S(=O)(=O)N(C)C)c3)nc2n1
inactive: DU-145 prostate 101% | K-562 leukemia 94.1% | MALME-3M melanoma 95.8% | MDA-MB-231 breast 87.6% | RXF 393 renal 58.4% | SF-268 CNS 114% | SF-295 CNS 139% | SF-539 CNS 97.3% | M14 melanoma 100% | HCT-15 colon 119% | HT29 colon 104% | SNB-75 CNS 90.7% | SNB-19 CNS 95.9% | U251 CNS 108% | PC-3 prostate 95.4% | SK-MEL-5 melanoma 113% | UACC-62 melanoma 98.3% | LOX IMVI melanoma 101% | SK-MEL-28 melanoma 126%

O=c1cc(C2NCCc3c2[nH]c2ccccc32)c2c(ccc3ccccc32)o1 (stereo not drawn)
inactive: DU-145 prostate 59.6% | K-562 leukemia 52.9% | MALME-3M melanoma 60.1% | MDA-MB-231 breast 80.7% | RXF 393 renal 44.2% | SF-268 CNS 85.9% | SF-295 CNS 81.8% | SF-539 CNS 79.4% | M14 melanoma 65.2% | HCT-15 colon 44.5% | HT29 colon 56.2% | SNB-75 CNS 51.6% | SNB-19 CNS 88.3% | U251 CNS 66.1% | SK-MEL-5 melanoma 76.4% | UACC-62 melanoma 48.7% | LOX IMVI melanoma 36.8% | SK-MEL-28 melanoma 92.7%

O=C(Nc1ccc(F)cc1)c1cc([N+](=O)[O-])ccc1O
inactive: DU-145 prostate 78.3% | K-562 leukemia 45.3% | MALME-3M melanoma 37.4% | MDA-MB-231 breast 65.9% | RXF 393 renal 68.2% | SF-268 CNS 72.9% | SF-295 CNS 78.6% | SF-539 CNS 47.3% | M14 melanoma 75.7% | HCT-15 colon 68.1% | HT29 colon 61.7% | SNB-75 CNS 78.1% | SNB-19 CNS 70.9% | U251 CNS 61.6% | PC-3 prostate 54.7% | SK-MEL-5 melanoma 30% | UACC-62 melanoma 36.8% | LOX IMVI melanoma 56.3% | SK-MEL-28 melanoma 55.9%

O=P([O-])(O)OP(=O)([O-])O.[NH-][C@H]1CCCC[C@@H]1[NH-].[OH-].[OH-].[Pt+4]
inactive: DU-145 prostate 109% | K-562 leukemia 110% | MALME-3M melanoma 111% | MDA-MB-231 breast 107% | RXF 393 renal 115% | SF-268 CNS 101% | SF-295 CNS 87.1% | SF-539 CNS 105% | M14 melanoma 120% | HCT-15 colon 102% | HT29 colon 110% | SNB-75 CNS 86.6% | SNB-19 CNS 107% | PC-3 prostate 99.5% | SK-MEL-5 melanoma 106% | UACC-62 melanoma 103% | LOX IMVI melanoma 102% | SK-MEL-28 melanoma 118%

COc1cc(C(=O)CCCl)ccc1O
inactive: DU-145 prostate 107% | K-562 leukemia 97.4% | MALME-3M melanoma 88.7% | MDA-MB-231 breast 94.3% | RXF 393 renal 98.2% | SF-268 CNS 96.1% | SF-295 CNS 100% | SF-539 CNS 94.7% | M14 melanoma 111% | HCT-15 colon 95.2% | HT29 colon 112% | SNB-75 CNS 85.8% | SNB-19 CNS 101% | U251 CNS 103% | SK-MEL-5 melanoma 103% | UACC-62 melanoma 97.4% | LOX IMVI melanoma 90.5% | SK-MEL-28 melanoma 107%

O=C(Nc1ccc(F)c(Cl)c1)c1n[nH]c(=O)c2ccccc12
active: RXF 393 renal -29.4%
inactive: DU-145 prostate 131% | K-562 leukemia 99.8% | MALME-3M melanoma 125% | MDA-MB-231 breast 98.3% | SF-268 CNS 99.4% | SF-295 CNS 84.8% | SF-539 CNS 124% | M14 melanoma 115% | HCT-15 colon 89.6% | HT29 colon 112% | SNB-75 CNS 94.2% | SNB-19 CNS 104% | U251 CNS 90.3% | PC-3 prostate 112% | SK-MEL-5 melanoma 90.9% | UACC-62 melanoma 81.4% | SK-MEL-28 melanoma 115%

COC(=O)CCCCCN=Cc1c(O)c(O)c(C(C)C)c2cc(C)c(-c3c(C)cc4c(C(C)C)c(O)c(O)c(C=NCCCCCC(=O)OC)c4c3O)c(O)c12
inactive: DU-145 prostate 23% | MALME-3M melanoma 44.4% | MDA-MB-231 breast 11.9% | RXF 393 renal 29.2% | SF-268 CNS 25.6% | SF-539 CNS 23.7% | M14 melanoma 18.6% | HCT-15 colon 17.2% | SNB-75 CNS 46.9% | SNB-19 CNS 20.6% | PC-3 prostate 14% | SK-MEL-5 melanoma 32.3% | UACC-62 melanoma 25% | LOX IMVI melanoma 13.7% | SK-MEL-28 melanoma 33%
active: K-562 leukemia 9.57% | SF-295 CNS 9.3% | HT29 colon 4.21% | U251 CNS 3.85%

O=C(C[N+](=O)[O-])c1ccc(Cl)cc1
inactive: DU-145 prostate 111% | K-562 leukemia 103% | MALME-3M melanoma 114% | MDA-MB-231 breast 110% | RXF 393 renal 115% | SF-268 CNS 108% | SF-295 CNS 111% | SF-539 CNS 104% | M14 melanoma 101% | HCT-15 colon 103% | HT29 colon 113% | SNB-75 CNS 94.9% | SNB-19 CNS 111% | U251 CNS 107% | PC-3 prostate 97.3% | SK-MEL-5 melanoma 104% | UACC-62 melanoma 101% | SK-MEL-28 melanoma 106%

COc1ncc(-c2ccc3ncnc(Nc4cccc(Cl)c4)c3c2)cc1NS(=O)(=O)C1CC1
inactive: DU-145 prostate 26% | K-562 leukemia 60.5% | MALME-3M melanoma 15.9% | MDA-MB-231 breast 37.9% | SF-268 CNS 43% | SF-295 CNS 34.2% | SF-539 CNS 27% | M14 melanoma 56.6% | HCT-15 colon 27.6% | HT29 colon 29.7% | SNB-19 CNS 49.7% | U251 CNS 59.9% | SK-MEL-5 melanoma 37.3% | UACC-62 melanoma 25.1% | LOX IMVI melanoma 34.8% | SK-MEL-28 melanoma 39.4%
active: RXF 393 renal 1.04% | SNB-75 CNS -1.09%

COC(=O)CCCCN=Cc1c(O)c(O)c(C(C)C)c2cc(C)c(-c3c(C)cc4c(C(C)C)c(O)c(O)c(C=NCCCCC(=O)OC)c4c3O)c(O)c12
active: MDA-MB-231 breast 6.38% | RXF 393 renal 8.84% | SF-295 CNS 2.79% | HT29 colon 4.56%
inactive: DU-145 prostate 24.3% | K-562 leukemia 10.3% | MALME-3M melanoma 42.5% | SF-268 CNS 24.2% | SF-539 CNS 24.2% | M14 melanoma 22.9% | HCT-15 colon 11.1% | SNB-75 CNS 42.6% | SNB-19 CNS 17.6% | U251 CNS 11.1% | SK-MEL-5 melanoma 28.6% | UACC-62 melanoma 33.5% | LOX IMVI melanoma 17.4% | SK-MEL-28 melanoma 31.1%

COc1ccc(/C=C(\C#N)c2ccc([N+](=O)[O-])cc2)c2ccccc12
active: SNB-75 CNS -16%
inactive: DU-145 prostate 60.9% | K-562 leukemia 44.7% | MALME-3M melanoma 14.6% | MDA-MB-231 breast 45% | RXF 393 renal 58.3% | SF-268 CNS 39.8% | SF-295 CNS 70.7% | SF-539 CNS 49.4% | M14 melanoma 65.7% | HCT-15 colon 75.7% | HT29 colon 76.8% | SNB-19 CNS 24.3% | U251 CNS 27% | SK-MEL-5 melanoma 74.9% | UACC-62 melanoma 37.1% | LOX IMVI melanoma 70.2% | SK-MEL-28 melanoma 59.2%

OC1CC2c3ccccc3C1c1ccccc12 (stereo not drawn)
inactive: DU-145 prostate 117% | K-562 leukemia 111% | MALME-3M melanoma 110% | MDA-MB-231 breast 110% | RXF 393 renal 111% | SF-268 CNS 105% | SF-295 CNS 107% | SF-539 CNS 108% | M14 melanoma 98.4% | HCT-15 colon 106% | HT29 colon 110% | SNB-75 CNS 90.5% | SNB-19 CNS 117% | U251 CNS 95.8% | PC-3 prostate 100% | SK-MEL-5 melanoma 106% | UACC-62 melanoma 103% | SK-MEL-28 melanoma 112%

COc1ccc(C2NC3=C(CCCC3)C(C#N)(C#N)C2(C#N)C#N)cc1 (stereo not drawn)
inactive: DU-145 prostate 94.2% | K-562 leukemia 12.5% | MALME-3M melanoma 71.6% | MDA-MB-231 breast 70.1% | RXF 393 renal 93.8% | SF-268 CNS 97.8% | SF-295 CNS 99.7% | SF-539 CNS 101% | M14 melanoma 90.7% | HCT-15 colon 65.9% | HT29 colon 79.9% | SNB-75 CNS 88.6% | SNB-19 CNS 88.5% | U251 CNS 107% | PC-3 prostate 104% | SK-MEL-5 melanoma 101% | UACC-62 melanoma 75.4% | LOX IMVI melanoma 91.8% | SK-MEL-28 melanoma 106%

O=c1[nH]c(CN2CCN(c3ccccc3F)CC2)nc2sc3c(c12)CCC3
inactive: DU-145 prostate 109% | K-562 leukemia 109% | MALME-3M melanoma 96.4% | MDA-MB-231 breast 96.3% | RXF 393 renal 160% | SF-268 CNS 121% | SF-295 CNS 144% | SF-539 CNS 98.6% | M14 melanoma 108% | HCT-15 colon 112% | HT29 colon 106% | SNB-75 CNS 87.8% | SNB-19 CNS 106% | U251 CNS 104% | PC-3 prostate 102% | SK-MEL-5 melanoma 107% | UACC-62 melanoma 91.9% | SK-MEL-28 melanoma 117%

CCC(=O)Oc1ccc2c(c1)CC[C@@H]1[C@@H]2CC[C@]2(C)C[C@H](OC(=O)CC)C[C@@H]12
inactive: DU-145 prostate 79.2% | K-562 leukemia 29.4% | MALME-3M melanoma 80.1% | MDA-MB-231 breast 71.4% | RXF 393 renal 86.2% | SF-268 CNS 80.1% | SF-295 CNS 51.6% | SF-539 CNS 76.6% | M14 melanoma 50.5% | HCT-15 colon 38.9% | HT29 colon 110% | SNB-75 CNS 46% | SNB-19 CNS 77.7% | U251 CNS 48.3% | PC-3 prostate 63.1% | SK-MEL-5 melanoma 60.4% | UACC-62 melanoma 49.1% | LOX IMVI melanoma 76.8% | SK-MEL-28 melanoma 73.7%

O=C(/C=C/CN1CCCCC1)Nc1cc2c(Nc3ccc(F)c(Cl)c3F)ncnc2cc1OCCOC(F)F
active: K-562 leukemia 7.24% | MDA-MB-231 breast -4.23% | RXF 393 renal -17.1% | HCT-15 colon 7.81% | HT29 colon 2.26% | SNB-75 CNS -12.1% | PC-3 prostate 1.81%
inactive: DU-145 prostate 17.6% | MALME-3M melanoma 25.8% | SF-268 CNS 16.1% | SF-295 CNS 28.1% | SF-539 CNS 16.8% | M14 melanoma 34.2% | SNB-19 CNS 40.9% | U251 CNS 31.1% | SK-MEL-5 melanoma 25.3% | UACC-62 melanoma 34.1% | SK-MEL-28 melanoma 48.6%
